Screen size: about 390,000 compounds; about 360 (0.092%) were called active. Calls come from the whole dose curve; as a rule, active = well fitted inhibition curve with a large enough effect; inconclusive = small, poorly fitted or top-dose-only effect; inactive = no such curve, though single readings can be large or run the other way. Many of the other results were omitted from the sample, so actives are more common in it than they were.
Biological target: Isocitrate dehydrogenase [NADP] cytoplasmic (Homo sapiens) (UniProt O75874)
Experiment: qHTS for Inhibitors of mutant isocitrate dehydrogenase 1 (IDH1): qHTS; note: nearly all actives have a fitted effect of over 65% in size
Conditions: IDH1-R132H enzyme, NADPH consumption, diaphorase/resazurin fluorescence; series mostly up to 76.6 µM; activity change, negative = inhibition: at the top concentration
Source text: Unbiased genomic sequencing for 22 glioma genomes found recurrent mutation of isocitrate dehydrogenase 1 (IDH1) on chromosome 2q33-a gene encoding the cytosolic isoform of IIDH1associated with the tricarboxylic acid cycle (TCA) that catalyzes the oxidative decarboxylation of isocitrate, yielding alpha-ketoglutarate and CO2 via NADP+ to NADPH conversion. Subsequent studies confirmed the recurrent IDH mutations in up to 70% of secondary gliomas and in 10% of AML cases. […] This in effect defines IDH1 as an oncogene, and provides an extraordinary opportunity to discover chemical probes against mutant IDH1 that may translate into much needed new therapies for glioma and AML patients. […] NIH Chemical Genomics Center [NCGC] NIH Molecular Libraries Probe Centers Network [MLPCN] MLPCN Grant: DA032129 Assay Submitter (PI): Lenny Dang, Agios Pharmaceuticals
IDH1-R132H (0.5 ug/mL) was dispensed into black, solid-bottom 1536-well plates at 3 uL/well in 20 mM Tris-HCl (pH 7.5), 150 mM NaCl, 10 mM MgCl2, 4 mM beta-ME, and 0.05% protease-free BSA. Then, 23 nL of compounds or DMSO were delivered to each well using a pin tool. A pre-read was run on the Viewlux to identify fluorescent compounds (540 nm excitation filter, 598 nm emission filter, bodipy mirror and 2 second exposure). After 30 minutes of incubation with compound, 3 uL of substrate mix were dispensed (0.016 mM NADPH, 2 mM alpha-KG, 20 mM Tris-HCl (pH 7.5), 150 mM NaCl, 10 mM MgCl2, and 0.05% protease-free BSA). Plates were spun for 1 min at 1000xg and incubated at room temperature for 80 min. Then 1.5 uL of each detection reagent component for the coupling system were added (0.12 mg/mL diaphorase and 0.072 mM resazurin, each in 20 mM Tris-HCl (pH 7.5), 150 mM NaCl, 10 mM MgCl2, and 0.05% protease-free BSA ) The protein, substrate and two detection components were maintained at 4 °C throughout the screen. Additionally, the substrate and resazurin reagents were protected from light. The plates were measured on an Envision plate reader for fluorescence signal using a 540 nm excitation filter and 590 nm emission filter with 10 flashes. 1x and 0x (no-enzyme) IDH1-R132H enzyme control were used to normalize %Activity of identified inhibitors; 0x enzyme values corresponded to 100% Activity (full inhibition), while 1x IDH1-R132H enzyme values were used to normalize 0%Activity (no inhibition). Concentration-response curves were fitted to the signals arising from the resulting fluorescence. The concentration-effect curves were then classified based on curve quality (r2), response magnitude and degree of measured activity, and compounds were subsequently categorized based on their curve class. […] Keywords: isocitrate dehydrogenase, IDH1, IDH1-R132H, MLSMR, MLPCN, NIH Roadmap, qHTS, NCGC
% is set by controls: 0 for no effect and ±100 for the full control effect; potency is the fitted concentration of half-maximal effect.

Isocitrate dehydrogenase [NADP] cytoplasmic (Homo sapiens), sequence (O75874 whole entry R132H, change not shown): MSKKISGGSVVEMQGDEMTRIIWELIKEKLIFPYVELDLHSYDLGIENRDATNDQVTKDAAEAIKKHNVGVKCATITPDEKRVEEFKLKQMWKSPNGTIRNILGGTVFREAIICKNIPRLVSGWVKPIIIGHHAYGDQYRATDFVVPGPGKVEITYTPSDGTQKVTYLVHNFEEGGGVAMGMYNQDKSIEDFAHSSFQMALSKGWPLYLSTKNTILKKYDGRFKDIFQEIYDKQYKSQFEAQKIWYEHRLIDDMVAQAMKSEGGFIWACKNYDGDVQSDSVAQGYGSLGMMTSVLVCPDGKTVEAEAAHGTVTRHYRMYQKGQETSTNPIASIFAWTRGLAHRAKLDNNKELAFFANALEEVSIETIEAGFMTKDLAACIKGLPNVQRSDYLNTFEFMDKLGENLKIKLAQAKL

SMILES	activity change, negative = inhibition	Potency
COC(=O)c1ccc(-c2c(-c3ccccc3)ncc3cc(OC)c(OC)cc23)cc1	–	39.8 µM (active)
CCC(=O)N1N=C(c2ccc(OC)cc2)CC1c1cn(-c2ccccc2)nc1-c1cccs1 (stereo not drawn)	6.3% (inactive)	–
Cc1ccc(O)c(NC(=O)c2cc(-c3ccc(F)cc3)no2)c1	0% (inactive)	–
NS(=O)(=O)c1ccc2nc(NC(=O)COc3ccccc3)sc2c1	16.5% (inactive)	–
COc1ccc(OC)c(NC(=O)CSC2=Nc3ccccc3C3=NC(CC(=O)NCCc4ccccc4)C(=O)N23)c1 (stereo not drawn)	-6.25% (inactive)	–
COc1ccc(CN2C(=O)CC(Cc3ccc(C)cc3)C2=O)cc1OC (stereo not drawn)	0.852% (inactive)	–
COc1cccc(-c2nc(CS(=O)(=O)CC(=O)N3CCN(c4cc(C)ccc4C)CC3)c(C)o2)c1	-8.51% (inactive)	–
CCOc1cc(C2C(C(=O)OC)=C(C)NC3=C2C(=O)c2ccccc23)ccc1O (stereo not drawn)	3.72% (inactive)	–
CCOC(=O)c1c(C)oc2nc(C)nc(N(CC(C)C)CC(C)C)c12	-5.12% (inactive)	–
COc1ccccc1NC(=O)CSc1oc(-c2ccco2)nc1S(=O)(=O)c1ccc(Br)cc1	5.21% (inactive)	–
CCc1ccc(N(CC)C(=O)CCn2cnc3onc(-c4ccc(F)cc4)c3c2=O)cc1	-16.8% (inactive)	–
CCOC(=O)c1ccc(NC(=O)Cn2c(=O)n(-c3ccc(C)cc3)c(=O)c3c2cnn3C)cc1	0% (inactive)	–
O=C(Cn1c(=O)n(-c2ccc(F)cc2)c(=O)c2sc3ccccc3c21)NC1CCCC1	5.77% (inactive)	–
Cc1ccc(Nc2nc3ccccc3nc2-n2nc(C)cc2C)c(Cl)c1	0% (inactive)	–
CCOC(=O)c1ccc(N2C(=O)c3n[nH]c(C)c3C2c2ccc(O)c(OC)c2)cc1 (stereo not drawn)	8.11% (inactive)	–
COc1ccc(-c2onc(C)c2C)cc1S(=O)(=O)NCC1CCN(Cc2cccc(F)c2)CC1	1.7% (inactive)	–
Cn1c(=O)nc2n(-c3ccc(Br)cc3)c3cccc(Cl)c3cc-2c1=O	-1.36% (inactive)	–
O=C(Nc1c(-c2ccc(F)cc2)nc2ccccn12)c1cccc(F)c1	-3.61% (inactive)	–
Cc1ccc(Cl)cc1N1CCN(C(=O)c2cnc3c(-c4ccc(F)cc4)c(C)nn3c2C)CC1	-4.49% (inactive)	–
Cc1ccc(C(=O)NCCSc2c(C)[nH]c3ccccc23)cc1C	15% (inactive)	–
O=C(CCn1c(=O)c2sccc2n(Cc2ccc(F)cc2)c1=O)NCc1ccc2c(c1)OCO2	-5.74% (inactive)	–
Cc1ccc(-c2cc(-c3coc4ccccc4c3=O)c3c(n2)-c2cc(Cl)ccc2OC3)cc1	-15% (inactive)	–
Cc1ccc(N2CC(C(=O)Nc3ccc(N(C)C)cc3)CC2=O)cc1Cl (stereo not drawn)	-6.08% (inactive)	–
COc1ccc(S(=O)(=O)NCc2cccn2Cc2cccc(C)c2)cc1	-0.432% (inactive)	–

SMILES	activity change, negative = inhibition	Potency
COc1ccc(S(=O)(=O)c2c(Nc3ccc(C)cc3)sc(C(=O)c3ccc(C)cc3)c2N)cc1	-3.17% (inactive)	–
COc1ccc(C(CCN(Cc2ccc(OC)c(OC)c2)C(=O)CCl)c2ccccc2)cc1 (stereo not drawn)	–	36.9 µM (active)
CCCN1CCN(CCCNC(=O)c2ccc3nc(Cc4ccccc4)oc3c2)CC1	29.4% (inactive)	–
O=C(/C=C/c1ccccc1)Nc1cc(-c2nc3cc(Cl)ccc3o2)ccc1Cl	3.86% (inactive)	–
O=C(NCc1ccccc1)c1ccc2c(c1)nc1n2CCCCC1	-2.7% (inactive)	–
CCc1ccc(CNC(=O)c2cc3c(=O)n(CC)c4ccccc4c3s2)cc1	-6.61% (inactive)	–
CCOC(=O)c1ccc(NC(=O)CCS(=O)(=O)c2ccc(C)cc2)cc1	19.8% (inactive)	–
Cc1cc(N2CCN(c3cccc(C(F)(F)F)c3)CC2)n2nc(-c3ccccc3)nc2n1	-9.04% (inactive)	–
Cc1ccccc1CCNC(=O)C1CCN(c2nc3ccccc3nc2C(F)(F)F)CC1	4.43% (inactive)	–
CCCc1nc2c(c(=O)c3ccccc3n2C)c(=O)n1C1CCCCCC1	–	46.5 µM (active)
COc1cc(C(=O)N(Cc2ccc(C(C)C)cc2)C2CCS(=O)(=O)C2)cc(OC)c1OC (stereo not drawn)	8.8% (inactive)	–
O=C(C1CC1)N1CCc2cc(Br)cc(S(=O)(=O)N3CCN(c4ccccc4F)CC3)c21	-11% (inactive)	–
O=C(COc1ccc(Cl)cc1)Nc1ccccc1OCc1cc(=O)n2ccccc2n1	-3.61% (inactive)	–
Cc1nn(-c2nc(-c3ccccc3)cc(C(F)(F)F)n2)c(C)c1Cl	-2.85% (inactive)	–
Oc1ccc(-c2nc3ccc(Cl)cn3c2Nc2ccc3c(c2)OCO3)cc1	-2.86% (inactive)	–
O=C(CN1C(=O)CCn2nc(-c3ccccc3)cc21)NCc1ccccc1	8.18% (inactive)	–
Cc1ccc(C(=O)N2c3ncnn3C3(CCCCC3)[C@@H]3CCCC[C@@H]32)cc1	-7.57% (inactive)	–
COc1ccc(CNC(=O)COC(=O)C2=Cc3ccccc3OC2)cc1	–	52.1 µM (active)
CCOc1cc(-c2nnc(SCC(=O)NC3CCCC3)nc2-c2ccc(OC)c(OCC)c2)ccc1OC	-5.74% (inactive)	–
N#Cc1ccc(-c2cccs2)nc1SCc1ccc(Br)cc1	-10.1% (inactive)	–
COc1ccc(NC(=O)CSc2nccn2Cc2ccc3c(c2)OCO3)cc1	-2.7% (inactive)	–
CSc1ccc(CCNC(=O)c2ccc3c(c2)nc2n3CCOC2)cc1	17.1% (inactive)	–
O=C(NCC(c1cccnc1)N1CCc2ccccc21)c1cccc(C(F)(F)F)c1 (stereo not drawn)	-1.72% (inactive)	–
COC(=O)c1cc(S(=O)(=O)N2CCN(c3cc(Cl)ccc3C)CC2)c[nH]1	-12.5% (inactive)	–
